Assay results: PubChem BioAssay (NCATS)
“And” between values parts separate entries of the source, which are not always exact repeats. Equal entries are not always repeated. Results filed as inconclusive are left out. Unmarked numbers belong to inactive results. The call rests on the fitted dose curve.

Assay: qHTS Assay for Lipid Storage Modulators (AID 1519)
Conditions: Drosophila S3 cells, BODIPY lipid droplet/cell ratio, laser cytometry; at 57.5 µM (top of the series); cells loaded with oleic acid
In short: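 Cells seeded at 5,000 per well were treated with compounds over a concentration series and loaded with oleic acid (400 uM, as added). Lipid droplet fluorescence (488 nm excitation, 500-530 nm channel) was read by laser-scanning cytometry and normalized to 20 uM Triacsin C.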
On the % scale 0 is the no-effect control and ±100 the full control effect.

Row | SMILES | activity change, negative = inhibition
1 | CCCCOc1cc(C(=O)NCCN(CC)CC)c2ccccc2n1 | 1.92%
2 | CC(=O)Nc1c(I)cc(I)c(C(=O)O)c1I | 5.69%
3 | CN(C(=O)CN(CCO)CC(=O)N(C)C(C)(C)Cc1ccccc1)C(C)(C)Cc1ccccc1 | 4.59%
4 | Cc1ccc(C(=O)C(C)CN2CCCCC2)cc1 (stereo not drawn) | 1.11%
5 | COc1ccc(CCN2CCC(Nc3nc4ccccc4n3Cc3ccc(F)cc3)CC2)cc1 | 12.8%
6 | CCN(CC)C(=O)N1CCN(C)CC1 | 4.02%
7 | C/C=C(/C(=C/C)c1ccc(O)cc1)c1ccc(O)cc1 | 15.3%
8 | OC(CCN1CCCCC1)(c1ccccc1)c1ccccc1 | 3.44%
9 | CCOC(=O)n1ccn(C)c1=S | 8.2%
10 | CC(C)NC[C@@H](O)COc1cccc2ccccc12 | 2.8%
11 | CCCCC1=NC2(CCCC2)C(=O)N1Cc1ccc(-c2ccccc2-c2nn[nH]n2)cc1 | -6.83%
12 | COc1ccc(OC)c(C(O)CNC(=O)CN)c1 (stereo not drawn) | 8.05%
13 | c1ccc(-c2ccc(C(c3ccccc3)n3ccnc3)cc2)cc1 (stereo not drawn) | 13.6%
14 | CN(C)CC/C=C1\c2ccccc2Sc2ccc(Cl)cc21 | 8.38%
15 | CN1CCN(C(c2ccccc2)c2ccccc2)CC1 | 7.26%
16 | CCCCc1nc(Cl)c(CO)n1Cc1ccc(-c2ccccc2-c2nn[nH]n2)cc1 | 9.33%
17 | Cc1cc(=O)n(-c2ccccc2)n1C | 0.266%
18 | CN=C(NC#N)NCCSCc1csc(N=C(N)N)n1 | 3.24%
19 | CCOc1ccc(Cc2nccc3cc(OCC)c(OCC)cc23)cc1OCC | -21.1%
20 | C[N+]1(CCCCC[N+]2(C)CCCC2)CCCC1 | 3.44% and 1.51%
21 | O=C1c2ccccc2C(=O)C1c1ccccc1 | 10.4%
22 | Oc1c(I)cc(Cl)c2cccnc12 | 2.97%
23 | O=C(OCC(O)CO)c1ccccc1Nc1ccnc2cc(Cl)ccc12 (stereo not drawn) | 0.748%
24 | CCN(CCCc1ccccc1)CCCc1ccccc1 | 3.79%
25 | CNCCC=C1c2ccccc2CCc2ccccc21 | 7.28%
26 | Nc1nc2ncc(CNc3ccc(C(=O)N[C@@H](CCC(=O)O)C(=O)O)cc3)nc2c(=O)[nH]1 | 8.45%
27 | CCN(CC)CCOC(=O)C(c1ccccc1)C1CCCCC1 (stereo not drawn) | -0.866%
28 | C=C(CC)C(=O)c1ccc(OCC(=O)O)c(Cl)c1Cl | 1.41%
